Here are results for 34 molecules from article PMC5540273 (PLoS ONE, 2017).

The structures appear in SMILES notation.
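Note: KINOMEscan kinase panel screen.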

The test system of the assay is T1, PKAC-beta.
T1 construct: gene PRKACB
Conditions: concentration: 1 μM, replicates: in singlicate; n = 1.
Consider `Cc1cccc(-c2nc(-c3ccc(S(C)(=O)=O)cc3)sc2-c2ccncc2)c1`, for which the “%Inh” value was 0%.

Take `Cc1ccc(NC(=O)c2ccnc(N3CCN(C)CC3)c2)cc1-c1ccc(C(=O)NCC2CC2)cc1` [GW775604]: the “%Inh” value is given as 0%. As to `COc1ccc(COc2cc(-n3cnc4ccccc43)sc2C(N)=O)cc1` [GSK1024304], the “%Inh” value was found to be 0%. As for `Fc1ccc(-c2ncn(CCCN3CCOCC3)c2-c2ccccn2)cc1` [SB-211742], the “%Inh” value is reported as 32%. The figure for `CCCCCc1nc2c(N)ncnc2n1CCCCC` [SKF-97255] is 0%; for `N#Cc1c(N2CCOCC2)sc(-c2ccn[nH]2)c1-c1ccc(Cl)cc1` it is 0%. Turning to `O=C(Nc1cccc(-c2nn3ncccc3c2-c2ccnc(Nc3cccc(C(F)(F)F)c3)n2)c1)c1c(F)cccc1F` [GSK299495], the “%Inh” value was determined as 6%. `CC(=O)Nc1ccc(COc2ccc(Nc3ccnc4cc(-c5ccccn5)ccc34)cc2)cc1.Cl` [GW440148]: the “%Inh” value turned out to be 0%. Turning to `c1ccc(-c2cc(-c3c[nH]nc3-c3ccccn3)ccn2)cc1` [GW576604], the “%Inh” value was determined as 0%. `O=C(c1ccc(-c2cc(-c3c[nH]nc3-c3ccccn3)ccn2)cc1)N1CCOCC1` [GW812171]: the “%Inh” value amounted to 3%.

In the case of `Nc1nc(-c2ccc3c(N)n[nH]c3c2)cc(N2CCCC2)n1` [GSK2227430], the “%Inh” value came out at 0%. The figure for `COc1ccc(Nc2nccc(N3CCC(NC(=O)Nc4cccc(C(C)=O)c4)C3)n2)cc1` (stereo not shown) [GSK1379731] is 0%. For the molecule `O=C1Cc2cc(Nc3nc(NCc4cccc(S(=O)(=O)C(F)(F)F)c4)ncc3C(F)(F)F)ccc2N1`, the “%Inh” value is on record as 7%. In the case of `Cc1cccc(Cn2ccn3c(=O)cc(N4CCOCC4)nc23)c1` [GSK2297542], the “%Inh” value worked out at 1%.

For the molecule `O=c1cc(N2CCOCC2)nc2n(Cc3cccc(F)c3)ccn12` [GSK2297430], the “%Inh” value is on record as 12%. The figure for `Cc1nnc(-c2ccc3occ(-c4ccc(C(C)O)cc4)c3c2)o1` (stereo not shown) is 17%; for `O=c1cc(N2CCOCC2)nc2n(Cc3cccc4ccccc34)ccn12` [GSK2333389] it is 8%. As for `Fc1ccc(-c2ncn(CCCN3CCOCC3)c2-c2cccnc2)cc1` [SB-211743], the figure is 25%. For `Cc1ccc(C(=O)NCC(N)=O)cc1-n1c(C)cc(OCc2ccc(F)cc2F)c(Br)c1=O`, the “%Inh” value worked out at 0%. With `Cn1ccc2ncnc(Oc3ccc(NC(=O)Nc4ccncc4)c(Cl)c3)c21`, the “%Inh” value was 2%. With `COc1ccc(Nc2ncc(C#N)c(Nc3ccccc3C(N)=O)n2)cc1N1CCN(C)CC1.Cl` [GSK1558669], the “%Inh” value came out at 76%. As to `COc1ccc(S(=O)(=O)NC2CCN(c3cc(C)nc(Nc4cccc(C#N)c4)n3)CC2)cc1.O=C(O)C(F)(F)F` [GSK1653539], the “%Inh” value came out at 0%. As for `c1ccc(-c2n[nH]cc2-c2ccnc3ccccc23)nc1` [GW271431], the “%Inh” value was found to be 14%. As for `Nc1nccc(-c2c(-c3ccc(F)cc3)ncn2C2CCN(CC(F)(F)F)CC2)n1` [SB-236560], the figure is 11%; as for `COc1cc2ncn(-c3cc(OCc4sccc4Cl)c(C(N)=O)s3)c2cc1OC` [GSK448459], 0%; as for `O=c1cc(N2CCOCC2)nc2n(Cc3cccc(Cl)c3Cl)c(C3CC3)nn12` [GSK2358994], 5%. With `CCc1nc(-c2cccc(C)c2)c(-c2ccnc(NCc3ccccc3)c2)s1`, the “%Inh” value was determined as 0%. As to `CSc1ccc(-c2cc3ncnc(SCC(=O)O)c3s2)cc1`, the “%Inh” value came out at 0%.

For the molecule `COc1ccc(Nc2nccc(N3CCC(NC(=O)Nc4cc(C)ccc4C)C3)n2)cc1` (stereo not shown) [GSK1379741], the “%Inh” value is reported as 0%.

For `CC(C)(C)n1cnc2c(N)ncnc21` [SKF-97359], the “%Inh” value was found to be 20%. Turning to `O=C(Nc1n[nH]c2cc(-c3cccc(F)c3)ccc12)C1CC1` [SB-735464], the “%Inh” value was 6%. `Cc1c2ccc(N(C)c3ccnc(Nc4cccc(S(N)(=O)=O)c4)n3)cc2nn1Cc1ccccc1.Cl.Cl` [GW787226]: the “%Inh” value worked out at 4%. `O=C(NCCNc1ccnc(Nc2ccc(F)cc2)n1)c1cc2ccccc2s1` [GSK1379874]: the “%Inh” value was found to be 0%.

For `Cc1cn2c(=O)cc(N3CCOCC3)nc2n1Cc1cccc(Cl)c1Cl` [GSK2334006], the “%Inh” value is given as 29%.
